Compound activity: PubChem, several laboratories
Only some compounds are listed: those with a hit (about 12% of all), similar ones and a draw of the others.
CHOP inh: inhibitors of CHOP induction in ER stress response. CHO-K1 CHOP-promoter luciferase, tunicamycin-induced, 15-18 h. 220,000 tested, 3.8% active. inhibition, % at 10 µM;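 active = compounds that reduced the stress-induced luciferase reporter signal by more than about 70% of percent inhibition, limit read from the data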
Lmaj promast: inhibitors of Leishmania major promastigote growth | 200,000 tested, 9% active | Leishmania major promastigotes, resazurin fluorescence viability | inhibition, % at 10 µM; in the data active = inhibition above about 50%;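 also: promastigotes grown with compound for 44 hours at 28 °C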
Arbovirus anti: blocks arbovirus infection. arbovirus infection cell-based antiviral screen. inhibition, % at 10 µM. 200,000 tested, 0.37% active. AID 1251; in the data active = inhibition above about 30%
WT yeast gro inh: growth inhibition of WT yeast, mitochondrial fusion screen | mitochondrial fusion phenotypic screen, WT strain | inhibition, % at 10 µM | 190,000 tested, 2.1% active | AID 1362; in the data active = inhibition above about 58%; tested in S. cerevisiae
Numbers stand for hits; n = inactive; x = no result shown.

SMILES	CHOP inh	Lmaj promast	Arbovirus anti	WT yeast gro inh
COc1ccc(C2CC(=O)Nc3n[nH]c(-c4ccccc4)c32)cc1OC (centres undefined)	n	n	n	n
CCOC(=O)/C(O)=C(\C#N)c1nc2ccccc2[nH]1	n	n	n	n
Cc1cnc(C(=O)Nc2ccc(C)c(S(=O)(=O)N(C)C)c2)cn1	n	n	n	n
COc1ccc(C2c3c(ncn(Cc4ccco4)c3=N)Oc3ccc4ccccc4c32)cc1 (centres undefined)	n	99	n	64
COc1ccccc1NC(=O)Nc1ccncc1	n	97.2	n	n
COc1ccc(C)cc1S(=O)(=O)N(CC(=O)Nc1ccc2c(c1)OCCO2)Cc1ccccc1	n	74	n	n
CN1CCN(CC(O)(c2ccc(Cl)cc2)c2ccc(Cl)cc2)CC1	n	52.9	n	82.5
O=C(c1ccc(-c2nnc(-c3ccccc3)o2)cc1)N1CCCCCC1	n	n	n	65
CCCN1CCC(NCc2cn(C)nc2-c2ccc(Oc3ccccc3)cc2)CC1	n	x	x	x
Cn1/c(=N/NC(=O)c2ccccc2F)sc2ccccc21	n	n	n	n
CCOc1ccc(-c2nnc(N3CCCCC3)c3ccccc23)cc1	79	n	n	n
O=C(Cc1c(O)c2ccccc2[nH]c1=O)NCc1ccccc1F	n	n	n	60
O=[N+]([O-])c1ccc(Oc2cccc3cccnc23)c([N+](=O)[O-])c1	n	n	n	63
Cc1ccc(-c2ccc(/C=N\NC(=O)c3cc4c(ccc5ccccc54)o3)o2)cc1[N+](=O)[O-]	n	n	n	n
NC(CCCCCP(=O)(c1ccccc1)c1ccccc1)C(=O)O (centres undefined)	n	x	x	x
CC(C)N(C)S(=O)(=O)c1ccc(Cl)c(C(=O)O)c1	n	n	n	n
CCOC(=O)CSc1nc(N)c(C#N)c(-c2cccs2)c1C#N	n	n	n	n
CCCCNC(=O)c1onc(CCl)c1C(=O)OC	n	101	n	n
CCN1CCN(S(=O)(=O)c2cccc3nsnc23)CC1	n	n	n	n
CCN(CC)CCNS(=O)(=O)c1ccc(OC)c(Br)c1	n	n	n	n
O=C(CSc1nnc(NC(=O)C2CC2)s1)Nc1ccc2c(c1)OCCO2	n	n	n	n
COC(=O)c1ccc(C2N=C(c3cccs3)CC(c3ccccc3O)N2)cc1 (centres undefined)	n	n	n	62
CC(Nc1nc(N2CCCCC2)nc2ccccc12)c1ccccc1 (centres undefined)	n	100	n	n
CC1=C(C(=O)N2CCOCC2)C(c2ccc(OC(F)F)cc2)NC(=S)N1c1ccccc1 (centres undefined)	n	n	n	n
CCOC(=O)CSc1nnc2c(n1)C1(C)CCC2C1(C)C (centres undefined)	n	n	n	n
SMILES	CHOP inh	Lmaj promast	Arbovirus anti	WT yeast gro inh
Nn1c(=O)[nH]c2ccccc2c1=O	n	n	n	n
Cc1ccc(S(=O)(=O)NCCC2(C(C)C)CCOC(C)(C)C2)cc1 (centres undefined)	n	95	n	n
CCN(c1ccccc1)S(=O)(=O)c1ccc(OC)c(NC(=O)CNCCc2ccccc2)c1	n	52	n	n
COc1ccc(S(=O)(=O)N2CCOCC2)cc1NC(=O)COC(=O)C1COc2ccccc2O1 (centres undefined)	n	66.2	n	n
CC(=O)C1=C(C)NC(=O)CC1c1ccccc1Cl (centres undefined)	n	n	n	n
CC1CC2=C(C(=O)O1)C(c1ccc(Cl)cc1)Nc1ccccc1N2 (centres undefined)	n	n	n	n
CCN1CCN(c2cc(C)c3cc(NC(=S)N4CC(C)CC(C)C4)ccc3n2)CC1 (centres undefined)	n	100	n	n
CCN(CC)S(=O)(=O)c1cccc(C(=O)N/N=C/c2ccc(N3CCOCC3)cc2)c1	n	n	n	n
COc1ccc(NC(=O)C2CC(=O)OC23CCOC(C)(C)C3)cc1 (centres undefined)	n	n	n	n
CCC(O)(c1ccc(OC)cc1)C(CN1CCOCC1)c1ccccc1 (centres undefined)	n	n	n	n
Cc1cc(NCCCn2ccnc2)n2ncc(-c3ccccc3)c2n1	n	89	n	n
CCOC(=O)C1=C(N)Oc2cc(O)ccc2C1c1cccnc1 (centres undefined)	n	92	n	n
CCOC(=O)c1c(NC(=O)CSc2ncccn2)sc2c1CCN(Cc1ccccc1)C2	n	99	n	n
CCc1cccc2c(C(=O)COC(=O)c3ccc([N+](=O)[O-])s3)c[nH]c12	73	100	n	n
CCOc1ccc(NC(=O)CCCn2c(=S)[nH]c3ccsc3c2=O)cc1	n	n	n	n
COc1ccc(C(=O)CN2C(=O)c3ccccc3C2=O)cc1	n	x	x	x
O=Cc1c(OCc2ccccc2)ccc2ccccc12	n	81.9	n	n
Cc1csc(NC(=O)CSc2nnc(-c3ccccn3)n2-c2ccc(C)c(C)c2)n1	n	68	n	n
CCOC(=O)c1csc(Nc2nc3ccc(F)cc3s2)n1	n	95	n	n
C=C(C)C1Cc2c(C)nn(-c3nc(C)cc(C)n3)c2C1 (centres undefined)	n	n	n	63.9
COc1ccc(OCC(O)CN(CCO)CC(O)Cn2ccc3ccccc32)cc1 (centres undefined)	n	n	n	n
COc1cc2c(cc1OC)CN(C(=S)Nc1ccc(OC(F)F)cc1)CC2	n	n	n	n
Cc1ccc2c(c1)[C@@H]1CN(C)CC[C@@H]1N2S(=O)(=O)c1ccc([N+](=O)[O-])cc1	n	n	n	n
COc1ccc(Cc2noc(CN(C)CCN3CCc4ccccc4C3)n2)cc1OC	n	n	n	n
COc1ccc(CCC(=O)Nc2cccc(Cl)c2)cc1	n	n	n	n
SMILES	CHOP inh	Lmaj promast	Arbovirus anti	WT yeast gro inh
Cn1/c(=N/N=C/c2ccc(N3CCOCC3)cc2)sc2ccccc21	n	n	n	n
Cc1cccc(C)c1NC(=O)CSc1nc(C)c(CC(=O)c2ccc(Br)cc2)c(C)c1C#N	91	n	n	n
CCc1ccccc1NC(=O)C(CC)Sc1nc2cc3c(cc2c(=O)n1Cc1ccco1)OCO3 (centres undefined)	n	100	n	n
COc1ccc(CCNC(=O)C(=O)NCc2cccs2)cc1OC	n	n	n	n
CCOc1ccc2[nH]cc(S(=O)(=O)c3ccc(C)cc3)c(=O)c2c1	n	n	n	n
CC(C)c1nnc(NC(=O)CCC(=O)Nc2ccc3cn[nH]c3c2)s1	n	x	x	x
COc1cc(OC)cc(-c2cc3nc(C)c(CCC(=O)NC(C)CCc4ccco4)c(C)n3n2)c1 (centres undefined)	x	100	n	n
CC(C)(C)c1ccc(NC(=O)c2ccccc2)c([N+](=O)[O-])c1	n	n	n	66
O=C(Nc1ccc(NC(=S)NC(=O)c2ccccc2F)cc1)c1cccs1	n	96	n	63
Cc1cc(C(=O)OCC(=O)Nc2nc(-c3ccccc3)cs2)c(C)o1	94.3	n	n	n
O=Nc1c(O)n(Cc2ccccc2)c2ccccc12	n	x	x	x
O=C(CN1CCc2ccccc2C1)NCC(=O)Nc1ccc(F)cc1	n	n	n	n
CN1CCN(CCC(=O)N2c3ccccc3Sc3ccc(C(F)(F)F)cc32)CC1	n	55	n	n
COc1ccc(-n2nc([N+](=O)[O-])c(=NC3CCN(Cc4ccccc4)CC3)n2O)cc1	n	n	n	n
